Calls of active or inactive are those of the source. Calls come from the whole dose curve; as a rule, active = well fitted cell-killing curve with a large enough effect in the repeat runs; inconclusive = weak or mixed curves, or effect the other way; inactive = flat fitted curve, though single readings scatter.
Experiment: qHTS assay to identify small molecule HDAC inhibitors - cell viability counter screen (AID 1259365); note: nearly all actives have a fitted effect of over 50% in size
Conditions: HCT-116 viability, CellTiter-Glo ATP luminescence, 2 h; series mostly up to 92.4 µM
In short: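 Cytotoxicity was gauged in wild-type HCT-116 cells after a brief 2hr treatment with DMSO-dissolved compounds at 37C and 5% CO2, using CellTiter-Glo luminescence developed for 30min at room temperature.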

**Q.** With `O=C(O)CCC(=O)O` as the compound, how does the outcome read?
**A.** inactive

**Q.** Which outcome does the source give for `Oc1ccc(/C=C/c2cc(O)cc(O)c2)cc1` here?
**A.** inactive

**Q.** Which outcome does the source give for `Cc1ccc(C)c(OCCCC(C)(C)C(=O)O)c1` here?
**A.** inactive

**Q.** Which outcome does the source give for `O=C(O)c1[nH]n(-c2ccc(S(=O)(=O)O)cc2)c(=O)c1N=Nc1ccc(S(=O)(=O)O)cc1` here?
**A.** inactive

**Q.** For `CC(O)CN(CCN(CC(C)O)CC(C)O)CC(C)O` (configuration not stated), which outcome is on record?
**A.** inactive

**Q.** For `CCCCCCCCCCCCCCCC(=O)O`, which outcome is on record?
**A.** inactive

**Q.** For `O=C(O)C(=O)O`, which outcome is on record?
**A.** inactive

**Q.** For `NC(=O)c1cnccn1`, which outcome is on record?
**A.** inactive

**Q.** Which outcome does the source give for `Cc1ccccc1C(OCCN(C)C)c1ccccc1` (configuration not stated) here?
**A.** inactive

**Q.** Which outcome does the source give for `c1ccc2[nH]ccc2c1` here?
**A.** inactive

**Q.** With `CC(C)(Oc1ccc(C2CC2(Cl)Cl)cc1)C(=O)O` (configuration not stated) as the compound, how does the outcome read?
**A.** inactive

**Q.** For `CCCC(CCC)C(=O)O`, which outcome is on record?
**A.** inactive

**Q.** Which outcome does the source give for `O=C(O)CS` here?
**A.** inactive

**Q.** For `COc1c2occc2cc2ccc(=O)oc12`, which outcome is on record?
**A.** inactive

**Q.** Which outcome does the source give for `O=c1ccc2ccccc2o1` here?
**A.** inactive

**Q.** For `CCC1(c2ccccc2)C(=O)NCNC1=O`, which outcome is on record?
**A.** inactive

**Q.** For `CCCNC(=O)NS(=O)(=O)c1ccc(Cl)cc1`, which outcome is on record?
**A.** inactive

**Q.** For `O=c1cc[nH]c(=S)[nH]1`, which outcome is on record?
**A.** inactive

**Q.** Which outcome does the source give for `NC(=O)c1ccccc1O` here?
**A.** inactive

**Q.** Which outcome does the source give for `Cn1cc[nH]c1=S` here?
**A.** inactive

**Q.** For `Cn1c(=O)c2[nH]cnc2n(C)c1=O`, which outcome is on record?
**A.** inactive

**Q.** With `Cc1cc(=O)[nH]c(=S)[nH]1` as the compound, how does the outcome read?
**A.** inactive

**Q.** Which outcome does the source give for `COc1ccc2[nH]cc(CCNC(C)=O)c2c1` here?
**A.** inactive

**Q.** With `CC(C)[C@@H]1CC[C@@H](C)C[C@H]1O` as the compound, how does the outcome read?
**A.** inactive

**Q.** Which outcome does the source give for `Nc1ccn([C@H]2CC[C@@H](CO)O2)c(=O)n1` here?
**A.** inactive

**Q.** With `CC(=O)OCC(COC(C)=O)OC(C)=O` as the compound, how does the outcome read?
**A.** inactive

**Q.** With `O=C(O)c1cc(N=Nc2ccc(S(=O)(=O)Nc3ccccn3)cc2)ccc1O` as the compound, how does the outcome read?
**A.** inactive
